Test results taken from the supplement of paper PMC12350171.
Counter-ions that a name gives are not always drawn. A number with no mark means an inactive call.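 Rule for the calls: active = AUC significantly below DMSO controls by Student t-fit with adjusted P under 0.01; inactive = not significantly reduced.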

The compounds below were run on Haemophilus parainfluenzae (assay: growth AUC normalised to DMSO control (fraction of control); higher = less growth inhibition, active = hit call of the paper). Details: 20 µM.
Summary of the method: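 Pathogens were passaged twice under anaerobic conditions, then inoculated into pre-reduced mGAM plates at a starting OD578 of 0.01, with compound at 20 μM and 1% DMSO, and sealed with breathable membranes. For Haemophilus parainfluenzae, the medium was supplemented with hemin and NAD. OD578 was read every hour for 24 h in three biological replicates. Growth-curve AUC was calculated by the trapezoidal rule up to the exponential-to-stationary transition and normalised to DMSO controls on the same plate.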

First: Cc1cccc(Nc2ccccc2C(=O)O)c1C [Mefenamic acid]
Second: Cc1ccc(Cl)c(Nc2ccccc2C(=O)O)c1Cl [Meclofenamic acid sodium salt monohydrate]
The “growth AUC normalised to DMSO control” value of the first is higher: 0.946 for the first, 0.94 for the second.

First: CCCCOc1ccc(C(=O)CCN2CCCCC2)cc1 [Dyclonine hydrochloride]
Second: CC(=O)Nc1ccc(OCC(O)CNC(C)C)cc1 (centres undefined) [Practolol]
The “growth AUC normalised to DMSO control” value of the first is lower: 0.921 for the first, 1.01 for the second.

Compared with `CNCC[C@@H](Oc1ccccc1C)c1ccccc1` [Tomoxetine hydrochloride], `c1ccc(CN(CC2=NCCN2)c2ccccc2)cc1` [Antazoline hydrochloride] is lower in “growth AUC normalised to DMSO control” value: 1.02 for the first, 1.01 for the second.

Compared with `CCN(CC)CCOC(=O)C1(C2CCCCC2)CCCCC1` [Dicyclomine hydrochloride], `C[C@]12CCC(=O)C=C1CC[C@@H]1[C@@H]2[C@@H](O)C[C@@]2(C)[C@H]1CC[C@]2(O)C(=O)CO` [Hydrocortisone] is higher in “growth AUC normalised to DMSO control” value: 0.87 for the first, 0.936 for the second.

First: O=C(O)[C@H]1/C(=C/CO)O[C@@H]2CC(=O)N21 [Clavulanate potassium salt]
Second: CC(=O)[C@H]1CC[C@H]2[C@@H]3C=CC4=CC(=O)CC[C@@]4(C)[C@@H]3CC[C@]12C [Dydrogesterone]
The “growth AUC normalised to DMSO control” value of the first is higher: 1.06 for the first, 1.02 for the second.

Compared with `Cc1ccc(C)c(OCCCC(C)(C)C(=O)O)c1` [Gemfibrozil], `C#CCN(C)CCCOc1ccc(Cl)cc1Cl` [Clorgyline hydrochloride] is lower in “growth AUC normalised to DMSO control” value: 0.971 for the first, 0.943 for the second.

Going from `CN1[C@@H]2CC[C@H]1C[C@@H](OC(=O)c1c[nH]c3ccccc13)C2` [Tropisetron hydrochloride] to `CN1CCC(=C2c3ccccc3Sc3ccccc32)CC1` [Pimethixene maleate], the “growth AUC normalised to DMSO control” value falls from 1 to 0.908.

Compared with `CC(C)(C)NC[C@H](O)COc1nsnc1N1CCOCC1` [Timolol maleate salt], `COCCc1ccc(OCC(O)CNC(C)C)cc1` (stereo not drawn) [Metoprolol-(+)-tartrate salt] is lower in “growth AUC normalised to DMSO control” value: 1.02 for the first, 0.952 for the second.

Compared with `CNC1(C)C2CCC(C2)C1(C)C` (centres undefined) [Mecamylamine hydrochloride], `C[C@H]1O[C@@H](O[C@H]2[C@@H](O)C[C@H](O[C@H]3[C@@H](O)C[C@H](O[C@H]4CC[C@@]5(C)[C@H](CC[C@@H]6[C@@H]5C[C@@H](O)[C@]5(C)[C@@H](C7=CC(=O)OC7)CC[C@]65O)C4)O[C@@H]3C)O[C@@H]2C)C[C@H](O)[C@@H]1O` [Digoxin] is lower in “growth AUC normalised to DMSO control” value: 0.988 for the first, 0.979 for the second.

Going from `OCCN1CCN(CCCN2c3ccccc3C=Cc3ccccc32)CC1` [Opipramol dihydrochloride] to `CN(C)CCC=C1c2ccccc2COc2ccccc21` [Doxepin hydrochloride], the “growth AUC normalised to DMSO control” value rises from 0.911 to 0.972.

Compared with `CN(C)CCOC(c1ccc(Cl)cc1)c1ccccn1` (centres undefined) [Carbinoxamine maleate salt], `Nc1ccc(S(=O)(=O)Nc2ccnn2-c2ccccc2)cc1` [Sulfaphenazole] is lower in “growth AUC normalised to DMSO control” value: 1.08 for the first, 0.925 for the second.

First: CC(=O)Oc1ccccc1C(=O)Oc1ccccc1C(=O)O [Acetylsalicylsalicylic acid]
Second: NCCc1cc[nH]n1 [Betazole hydrochloride]
The “growth AUC normalised to DMSO control” value of the first is lower: 0.885 for the first, 1 for the second.

In the case of `Cn1ccnc1S` [Methimazole], the “growth AUC normalised to DMSO control” value is reported as 1.02.

With `CCn1cc(C(=O)O)c(=O)c2ccc(C)nc21` [Nalidixic acid sodium salt] the “growth AUC normalised to DMSO control” value was 0.813 (active).
With `N=C(NCCCCCCNC(=N)NC(=N)Nc1ccc(Cl)cc1)NC(=N)Nc1ccc(Cl)cc1` [Chlorhexidine] the “growth AUC normalised to DMSO control” value was 0.139 (active).
`CCC[C@@H]1C[C@@H](C(=O)N[C@@H]([C@H]2O[C@H](SC)[C@H](O)[C@@H](O)[C@H]2O)[C@H](C)Cl)N(C)C1` [Clindamycin hydrochloride] was tested, and the “growth AUC normalised to DMSO control” value was 0.0463 (active).
In the case of `C=C1c2c(Cl)ccc(O)c2C(O)=C2C(=O)[C@]3(O)C(O)=C(C(N)=O)C(=O)[C@@H](N(C)C)[C@@H]3[C@@H](O)[C@H]12.O=C(O)c1cc(S(=O)(=O)O)ccc1O` [Meclocycline sulfosalicylate], the “growth AUC normalised to DMSO control” value is reported as 0.0341 (active).
